Screening results from PubChem.
Rows were chosen to be rich in hits. Some 10% of all compounds tested hit in one or more screens of this group.
SARS PLpro yeast-1: qHTS of Yeast-based Assay for SARS-CoV PLP; Potency, µM (doses to about 32.9 µM), without a hit: at the top dose activity, positive = growth rescue, actives largely listed as activators; S. cerevisiae expressing SARS-CoV PLpro, growth rescue; 330,000 tested, 0.19% active; further: potency means the concentration at half of the fitted maximal effect; 0% is about no effect; nearly all actives have a fitted effect of over 55% in size
NS1 function inh: qHTS Assay for Inhibitors of Influenza NS1 Protein Function; Potency, µM (highest dose often 46.1 µM), for the others: at the top dose activity, positive = more growth; 270,000 tested, 0.4% active; further: potency means the concentration at half of the fitted maximal effect; actives are rising curves; nearly all actives have a fitted effect of over 50% in size
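Growth recovery, yeast-based: influenza A NS1 expressed in S. cerevisiae causes slow growth, and suppressors are detected by OD600. The parent strain without NS1 is used as positive control.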
Pf growth 96h: Primary qHTS for delayed death inhibitors of the malarial parasite plastid, 96 hour incubation. Potency, µM (series often up to 28.7 µM), for inactives: at the highest dose activity change, negative = inhibition, most hits filed as inhibitors. P. falciparum luciferase reporter growth, 96 h. 320,000 tested, 6.9% active; active means well fitted inhibition curve with a large enough effect; inconclusive means small, poorly fitted or top-dose-only effect, or another doubt; inactive means no such curve, though single readings can be large or run the other way; further: potency means the concentration at half of the fitted maximal effect; on the % scale 0 is the no-effect control and ±100 the full control effect
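Cell-based qHTS: luciferase-tagged P. falciparum in erythrocytes (2% hematocrit, 0.05% parasitemia final) incubated with compounds for 96 hours, 37 C, 5% CO2; luciferase detection reagent then added and luminescence measured.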
Pf growth 48h: Primary qHTS for delayed death inhibitors of the malarial parasite plastid, 48 hour incubation. 310,000 tested, 5.9% active. AID 504832, 2011. P. falciparum luciferase growth in erythrocytes, 48 h. Potency, µM (titrated, usually from 28.7 µM), inactives show at the highest dose activity change, negative = inhibition, usual class: inhibitors; active means well fitted inhibition curve with a large enough effect; inconclusive means small, poorly fitted or top-dose-only effect, or another doubt; inactive means no such curve, though single readings can be large or run the other way; further: potency means the concentration at half of the fitted maximal effect; on the % scale 0 is the no-effect control and ±100 the full control effect
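Cell-based growth assay: transgenic P. falciparum expressing firefly luciferase, cultured in red cells within RPMI 1640 containing 0.5% w/v Albumax, 24 mM bicarbonate and gentamycin. A drop in luciferase activity indicates inhibition.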
SARS PLpro yeast-2: qHTS of Yeast-based Assay for SARS-CoV PLP: Hit Validation; yeast expressing SARS-CoV PLpro, growth phenotype rescue; 1,000 tested, 19% active; calls only; shares compounds with SARS PLpro yeast-1; call rule not given here
Active calls of the source: *; i = inactive; ? = inconclusive; · = not tested or not shown; + = active, no number. Unless noted, the call rests on the fitted dose curve.

SMILES	SARS PLpro yeast-1	NS1 function inh	Pf growth 96h	Pf growth 48h	SARS PLpro yeast-2
CCN1C(=O)[C@H]2[C@@H](c3ccc(Cl)cc3)N3C(=O)CN(CCOC)C(=O)[C@@]3(Cc3ccccc3)[C@H]2C1=O	1%	-5%	18%	29%	·
COc1ccc(/C=C/C(=O)NCc2cn(C)nc2C)cc1COc1ccc(Br)cc1	?	23%	?	3.7µM*	i
Cc1nnc2c3ccccc3c(-c3ccc(O)cc3)nn12	?	2%	2%	·	i
C#CC[N+]1(CC#Cc2ccc(C)cc2)CCCCC1	20µM*	5%	?	1.7µM*	i
Cc1ccc(C(=O)NNC(=O)c2cccc(S(=O)(=O)N3CCOCC3)c2)cc1	-1%	·	·	·	·
CN(C(=O)c1ccc(NC(=O)C2CCCN(C(=O)OC(C)(C)C)C2)cc1)C1CCCC1 (configuration not stated)	?	·	·	·	i
CC1CCCC(NC(=O)NC(=O)CCl)C1C (configuration not stated)	?	-5%	10µM*	0.033µM*	+
CCc1ccc(C(=O)NNC(=O)c2cccc(S(=O)(=O)N3CCN(C)CC3)c2)cc1	-1%	·	8%	?	·
CC(C)CNC(=O)c1cc([N+](=O)[O-])ccc1N1CCOCC1	?	2%	56%	26%	i
CN(Cc1cnccn1)Cc1nc(Cc2ccccc2Cl)no1	0%	2%	20%	-6%	·
COc1ccc(C(=O)CC(=O)C(=O)Nc2cc(Cl)c(OC)cc2OC)cc1	?	-10%	28%	1%	+
O=C(O)[C@H]1CCCN1C(=O)c1ccccc1N1C(=O)[C@@H]2Cc3c([nH]c4ccccc34)C(c3cccc(Cl)c3)N2C1=O (some centres not stated)	2%	?	?	?	·
CCOc1ccc(CN(C)CC(=O)NCc2ccc(F)cc2)cc1	-1%	17%	12%	-1%	·
Cn1c(-c2ccccc2)cnc1NCc1cccc([N+](=O)[O-])c1	3%	-13%	28%	3%	·
CCC(=O)NC(c1cccs1)c1cc([N+](=O)[O-])c2cccnc2c1O (configuration not stated)	?	-23%	23%	?	i
O=C(NCc1ccco1)/C(=C/c1ccccc1F)NC(=O)c1ccccc1	-1%	8%	15%	19%	·
C/C(N)=C(/C#N)C(=O)COC(=O)Cc1coc2ccc3ccccc3c12	0%	·	-17%	-18%	·
COC(=O)c1sc(NC(=S)NC(=O)c2cccc(Br)c2)nc1C	?	4%	32%	76%	?
Cc1ccnc2nc(C(=O)OCC(=O)Nc3ccc4c(c3)OCCO4)nn12	?	·	·	·	i
CCCOc1ccc(/C=N/Nc2cc(N3CCOCC3)ncn2)c(O)c1	5µM*	-25%	-6%	2.1µM*	+
COc1cc(NC(=S)NCc2ccc(S(N)(=O)=O)cc2)c(OC)cc1Cl	?	10%	?	-14%	i
C/C(=N\NC(=O)CCCNc1ccc(C)cc1)c1ccccn1	?	-20%	?	?	+
Nc1nc2nc(-c3cccs3)cc(C(F)(F)F)n2n1	-1%	6%	-24%	10%	·
CCCN(CC1CC1)C(=S)NC(=O)C1CC1	10%	·	31%	10%	·
CCN1C(=O)c2cccc3c(S(=O)(=O)Nc4ccccc4OC)ccc1c23	?	0%	310%	?	i
SMILES	SARS PLpro yeast-1	NS1 function inh	Pf growth 96h	Pf growth 48h	SARS PLpro yeast-2
Cc1ccc(-c2cnco2)cc1	1%	-1%	14%	36%	·
CN(Cc1ccccc1)C(=O)c1cn(C)c2ccc(S(=O)(=O)N3CCCC3)cc2c1=O	0%	4%	?	-28%	·
Nc1c(Cl)cc(-c2[nH]c3cc(C(=O)NCCO)ccc3c(=O)c2O)cc1Cl	?	-62%	?	?	+
Cn1c(N)c(C(=O)COC(=O)CCCc2c[nH]c3ccccc23)c(=O)n(C)c1=O	15%	-15%	?	·	·
O=C(NCC1CCCO1)/C(=C\c1cccc([N+](=O)[O-])c1)NC(=O)c1ccccc1 (configuration not stated)	2%	·	22%	31%	·
O=C1CC(=O)N(c2ccc(Cl)cc2)C(=O)N1	-6%	27%	61%	-2%	·
O=C(NN1C(=O)/C(=C/c2ccc(O)c(O)c2)SC1=S)c1ccccc1	?	24%	10µM*	-24%	i
Brc1ccc(OCc2nc3ccccc3[nH]2)cc1	-7%	-5%	169%	143%	·
O=C(CCSc1nc(-c2ccco2)cc(C(F)(F)F)n1)N1CCN(c2ccccn2)CC1	-4%	-64%	4%	4%	·
COC(=O)Nc1ccccc1C(=O)N1CCC(O)(c2ccc(Cl)cc2)CC1	?	-16%	-27%	-24%	i
Cc1c(O)c2cccnc2[nH]c1=O	3.5µM*	12%	42%	-8%	i
COc1ccc(Cl)cc1S(=O)(=O)Nc1ccc2c(c1)n(C)c(=O)n2C	3%	-18%	20%	-24%	·
CC(C)(C)N(Cc1ccccc1)C(=O)COC(=O)C1CCCCC1	3.2µM*	·	·	·	i
Cn1c(=O)c2c(nc(SCc3nc(N)nc(N4CCCCC4)n3)n2C)n(C)c1=O	?	11%	?	-6%	i
O=C(CNCCCO)Nc1cc(C(F)(F)F)cc(NC(=O)CNCCCO)c1Cl	?	15%	?	16%	i
Cc1ccc(CN2CCN(Cc3cccn3-c3ccccn3)CC2CCO)cc1 (configuration not stated)	0%	-2%	46%	-1%	·
COCCN1C=C(C(=O)OC)C(c2ccc(OC)c(OC)c2)C(C(=O)OC)=C1	2%	-10%	·	-9%	·
Cc1n[nH]c(=O)c2c(NC(=O)CSc3ccccc3Cl)oc(C)c12	0%	·	-12%	32%	·
NC(=S)N/N=C\c1c2ccccc2cc2ccccc12	14µM*	8%	-16%	-3%	i
Cc1ccccc1/C=N/Nc1nc2ccccc2[nH]1	-10%	·	-35%	?	·
CCN1C(=O)C(CC(=O)Nc2ccc(OC)cc2)N(CCc2ccc(OC)cc2)C1=S (configuration not stated)	-17%	·	-44%	?	·
CC(=O)Nc1oc(-c2cccc3ccccc23)nc1C#N	-5%	·	10%	-21%	·
CN(C)Cc1c(-c2ccc(Cl)cc2)nc2ccccn12	-1%	3%	8%	36%	·
Cc1cc(C(=O)N/N=C/c2cc(Cl)cc([N+](=O)[O-])c2O)c2ccccc2n1	2.2µM*	-52%	-27%	14%	i
COC1CCCN(Cc2cn(C)nc2-c2ccc(Oc3ccccc3)cc2)C1 (configuration not stated)	-1%	-5%	?	2%	·
Brc1ccc(C2=Nn3cnnc3SC2)cc1	-5%	-23%	?	154%	·
CNc1nc(-c2ccccn2)nnc1-c1ccccc1	?	-44%	?	·	i
